In PubChem BioAssay (EPA / NIEHS):
Calls of active or inactive are those of the source. Rule for the calls: active = hit-call score of the fitted dose curve at least 0.9, where 1 is the maximum; inactive = score below 0.9.

The molecules below were run against Transcription factor Sp1 (Homo sapiens) (UniProt P08047) (assay: ATG_Sp1_CIS: Attagene CIS-FACTORIAL HepG2 Assay for human Specificity Protein 1 (Sp1) (AID 2282961)). Settings: HepG2 Sp1 cis-reporter transcription, actives raise or lower the signal.
Procedure: ATG_CIS is a cell-based, multiplexed-readout assay that uses HepG2, a human liver cell line, with measurements taken at 24 hours after chemical dosing in a 24-well plate.ATG_Sp1_CIS is one of 52 assay component(s) measured or calculated from the ATG_CIS assay. It is designed to make measurements of mRNA induction, a form of inducible reporter, as detected with fluorescence intensity signals by Reverse transcription polymerase chain reaction (RT-PCR) and Capillary electrophoresis technology.Data from the assay component ATG_Sp1_CIS was analyzed into 1 assay endpoint. This assay endpoint, ATG_Sp1_CIS, was analyzed with bidirectional fitting relative to DMSO as the negative control and baseline of activity. Using a type of inducible reporter, measures of mRNA for gain or loss-of-signal activity can be used to understand the reporter gene at the transcription factor-level as they relate to the gene SP1. Furthermore, this assay endpoint can be referred to as a primary readout, because this assay has produced multiple assay endpoints where this one serves a reporter gene function. To generalize the intended target to other relatable targets, this assay endpoint is annotated to the dna binding intended target family, where the subfamily is zinc finger.
Human liver HepG2 cells are transiently transfected with multiple reporter transcription units (MRTUs) in 6-well plates using FuGene 6 reagent (Roche; 3 ml FuGene/1 mg DNA). The MRTU constructs are regulated by a cis-regulating element (promoter). […] A major difference between the CIS and TRANS system is that in CIS activities of endogenous TFs are measured, whereas the TRANS assay evaluates changes in activities of exogenous, chimeric NR-Gal4 proteins. […] At the end of 24 hour incubation, total RNA was isolated using TriZol reagent (Invitrogen). The isolated RNA is then reverse-transcribed using oligo(dT) primer and Mo-MLV reverse transcriptase (Invitrogen) with DNAse I (Ambion) treatment for 30 min. The one-tenth of the produced cDNA was amplified by PCR using Taq DNA polymerase (Invitrogen) and two reporter sequence-specific primers. The PCR products were fluorescently labeled by primer extension with 6-arboxyfluorescein (6-FAM) 5'-labeled reporter sequence-specific primer (2 min at 95 C, 20 s at 68 C and 10 min at 72 C) and these products were digested with 5U of HpaI (New England Biolabs) for 2h at 37 C. The fragments were purified using Qiaquick PCR columns (Qiagen), analyzed on an ABI 3130xL genetic analyzer (Applied Biosystems) with peak positions identified by using a set of X-rhodamine (ROX)-labeled MapMarker1000 molecular weight standards (BioVentures). The raw capillary electrophoresis data was processed using Attagraph software (Attagene).

Sequence of Transcription factor Sp1 (Homo sapiens) (P08047 whole entry, looked up): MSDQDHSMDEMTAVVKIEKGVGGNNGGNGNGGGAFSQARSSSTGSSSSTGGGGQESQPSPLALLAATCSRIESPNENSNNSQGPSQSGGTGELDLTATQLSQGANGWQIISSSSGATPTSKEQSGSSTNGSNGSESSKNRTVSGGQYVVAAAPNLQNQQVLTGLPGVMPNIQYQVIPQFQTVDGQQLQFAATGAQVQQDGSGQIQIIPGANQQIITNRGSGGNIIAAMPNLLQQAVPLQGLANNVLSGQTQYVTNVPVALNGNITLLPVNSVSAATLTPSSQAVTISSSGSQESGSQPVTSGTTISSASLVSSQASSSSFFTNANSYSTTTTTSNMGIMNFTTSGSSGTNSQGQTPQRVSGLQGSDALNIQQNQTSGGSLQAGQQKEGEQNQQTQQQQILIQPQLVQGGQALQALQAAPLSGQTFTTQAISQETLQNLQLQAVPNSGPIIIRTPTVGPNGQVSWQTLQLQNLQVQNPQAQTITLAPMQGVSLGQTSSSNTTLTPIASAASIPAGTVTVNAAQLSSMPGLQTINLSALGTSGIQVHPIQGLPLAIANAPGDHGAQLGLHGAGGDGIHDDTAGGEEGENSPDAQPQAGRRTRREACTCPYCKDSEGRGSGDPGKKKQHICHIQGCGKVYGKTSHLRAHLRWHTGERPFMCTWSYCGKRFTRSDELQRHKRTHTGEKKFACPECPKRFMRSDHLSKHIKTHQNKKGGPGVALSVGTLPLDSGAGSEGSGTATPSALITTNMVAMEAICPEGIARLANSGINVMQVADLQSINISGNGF

Row | Structure (SMILES) | outcome
1 | Cc1ccc(S(=O)(=O)OCC(F)(F)C(F)(F)C(F)(F)C(F)(F)C(F)(F)C(F)F)cc1 | inactive
2 | FC(F)(F)C(F)(F)C(F)(F)C(F)(F)C(F)(F)C(F)(F)CC1CO1 (stereo not given) | inactive
3 | O=C(CC(=O)C(F)(F)C(F)(F)F)C(F)(F)F | inactive
4 | c1ccc(B(c2ccccc2)c2ccccc2)cc1 | inactive
5 | Nc1ccc([N+](=O)[O-])cc1O | inactive
6 | COC(=O)CCC(F)(F)C(F)(F)C(F)(F)C(F)(F)F | inactive
7 | CC/C=C\CCOC(=O)c1ccccc1 | inactive
8 | CNC(=S)NC | inactive
9 | C=CC(F)(F)C(F)(F)C(F)(F)C(F)(F)C(F)(F)C(F)(F)C(F)(F)C(F)(F)F | inactive
10 | OCC(F)(F)C(F)(F)C(F)(F)C(F)F | inactive
11 | C=CC(F)(F)C(F)(F)C(F)(F)C(F)(F)C(F)(F)C(F)(F)C(F)(F)C(F)(F)C=C | inactive
12 | FC(F)(F)C(F)(F)C(F)(F)C(F)(F)CCI | inactive
13 | O=S(=O)(OCCOC(F)(F)F)C(F)(F)F | inactive
14 | C=C(C)C(=O)OCC(F)(F)C(F)(F)C(F)(F)F | inactive
15 | O=C(O)C(F)(F)C(F)(F)C(F)(F)C(F)(F)C(F)(F)C(F)(F)C(F)(F)C(F)(F)C(F)(F)C(F)(F)C(F)(F)C(F)(F)C(F)(F)F | inactive
16 | O=P(O)(O)OCCC(F)(F)C(F)(F)C(F)(F)C(F)(F)C(F)(F)C(F)(F)F | inactive
17 | CCCCOc1ccc(N)cc1 | inactive
18 | O=C(O)C(F)(F)C(F)(F)C(F)(F)C(F)(F)C(F)(F)C(F)(F)C(F)(F)C(F)(F)Cl | inactive
19 | CCCCCCCOC(=O)c1ccccc1C(=O)OCCCCCCC | inactive
20 | O=C(O)C(F)(F)C(F)(F)C(F)(F)C(F)(F)F | inactive

Row | Structure (SMILES) | outcome
21 | C=C(C)C(=O)OCC(F)(F)C(F)(F)C(F)(F)C(F)(F)C(F)(F)C(F)(F)C(F)(F)F | inactive
22 | CC(C)=CCCC(C)CCOC(=O)C(C)C (stereo not given) | inactive
23 | OCC(F)(F)C(F)(F)C(F)(F)C(F)(F)C(F)(F)C(F)F | inactive
24 | O=C(Cl)C(F)(F)C(F)(F)C(F)(F)C(F)(F)C(F)(F)C(F)(F)C(F)(F)C(F)(F)F | inactive
25 | O=C(O)C(F)(OC(F)(F)C(F)(OC(F)(F)C(F)(F)C(F)(F)F)C(F)(F)F)C(F)(F)F (stereo not given) | inactive
26 | CCN(CC)c1ccc2c(C)cc(=O)oc2c1 | inactive
27 | CCN(Cc1cccc(S(=O)(=O)O)c1)c1ccc(C(=C2C=CC(=[N+](CC)Cc3cccc(S(=O)(=O)O)c3)C=C2)c2ccc(O)cc2S(=O)(=O)[O-])cc1 | inactive
28 | O=C(O)C=C(C(F)(F)F)C(F)(F)F | inactive
29 | FC(F)(F)C(F)(F)C(F)(F)C(F)(F)C(F)(F)CCI | inactive
30 | C=CC/C=C/C/C=C/C/C=C/C | inactive
31 | FC(F)(F)C(F)(F)C(F)(F)CI | inactive
32 | FC(F)(I)C(F)(F)C(F)(F)C(F)(F)I | inactive
33 | OCCCC(F)(F)C(F)(F)C(F)(F)F | inactive
34 | CC(=O)Nc1ccc(N=Nc2cc(C)ccc2O)cc1 | inactive
35 | C=CC(=O)OCC(F)(F)C(F)(F)C(F)(F)C(F)(F)C(F)(F)C(F)(F)C(F)(F)F | inactive
36 | Cc1cccc(N(C)C)c1 | inactive
37 | CCC(=O)OCCc1ccccc1 | inactive
38 | CCCCCCOC(=O)c1ccccc1 | inactive
39 | O=C(O)C(F)(F)C(F)(F)C(F)(F)C(F)(F)C(F)(F)C(F)(F)C(F)(F)C(F)(F)C(F)(F)C(F)(F)C(F)(F)C(F)(F)F | inactive
40 | CC(C)OC(=O)c1ccccc1C(=O)OC(C)C | inactive
